Reference: PubChem BioAssay
Calls of active or inactive are those of the source.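 Rule for the calls, unless noted: active = normalized viability below 100% at a tested concentration; inactive = the rest.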

Tests used:
[1] = liver-stage malaria parasite load reduction – cell-based, known kinase inhibitor set, luminescence, hepatoma host viability (AID 624392; call rule not given here;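 note: infected cells incubated roughly two days before readout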); settings: Plasmodium liver stage in hepatoma cells, luciferase luminescence, concentration not given here; liver cell % of control: measured here: host liver cell viability; parasite % of control: stronger effect = lower value
[2] = altered dexamethasone sensitivity, NF-kB reporter, cell-based, luciferase, IL-1B stimulus (AID 624486; call rule not given here;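 for percent of negative control (+Dex): 100% = mean signal of vehicle control wells on the plate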); settings: IL-1B + dexamethasone, luminescence; percent of negative control (+Dex): actives lie on both sides, concentration not given here; z-score: measured here: IL-1B alone, no Dex
[3] = C. elegans survival during P. aeruginosa infection – whole organism (AID 651566; call rule not given here;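 note: tested at 14 µM; sign flipped so higher z means a lower ratio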); settings: C. elegans killed by P. aeruginosa, survival ratio
[4] = pro-inflammatory signaling induction in mouse macrophages – cell-based, murine, luminescence (AID 652131; call rule not given here); settings: murine macrophage pro-inflammatory reporter, stronger effect = higher value
[5] = MELAS cybrid and Rieske KO viability enhancers – cell-based, MELAS cybrids, Rieske KO mouse fibroblasts, CellTiter-Glo, primary screen (AID 1508586;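 active = mean z-score across replicates of 1.96 or higher in either the MELAS or the Rieske mutant cell line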;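 note: z relative to plate mean and SD of compound and empty wells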); settings: low glucose
[6] = drug combination growth inhibition, ovarian cancer – cell-based, oncology-focused library, rucaparib conditional, profiling panel (AID 1508598); settings: patient-derived ovarian cancer cells, CellTiter-Glo viability, 144 h, stronger effect = lower value
[7] = MELAS cybrid survival, CellTiter-Glo 48 h, stronger effect = higher value
[8] = Rieske KO mouse fibroblast survival, CellTiter-Glo 72 h

NC(=O)c1cccc(Nc2nccc(Nc3cccc4[nH]ncc34)n2)c1
0.725: z-score [2]
-0.0979: z-score [5, 8]
75%: liver cell % of control [1]
inactive: parasite % of control [1] 429% | percent of negative control (+Dex) [2] 95.5% | z-score [3] -0.905 | z-score [4] 1.14 | z-score [5, 7] 0.00705

CC(=O)O[C@H]1C(=O)[C@@]2(C)C([C@H](OC(=O)c3ccccc3)[C@]3(O)C[C@H](OC(=O)[C@H](O)[C@@H](NC(=O)c4ccccc4)c4ccccc4)C(C)=C1C3(C)C)[C@]1(OC(C)=O)CO[C@@H]1C[C@H]2O (stereo partly specified)
inactive: viability ([6]; at 0.000305 µM, OCI-C5x cells, with rucaparib 10 µM, 100% = cells with rucaparib alone) 112% | viability ([6]; at 0.000305 µM, OCI-C5x cells, without rucaparib) 129% | viability ([6]; at 0.000305 µM, OCI-P5x cells, with rucaparib 20 µM, 100% = cells with rucaparib alone) 125% | viability ([6]; at 0.000305 µM, OCI-P5x cells, without rucaparib) 125% | viability ([6]; at 0.00122 µM, OCI-C5x cells, with rucaparib 10 µM, 100% = cells with rucaparib alone) 114% | viability ([6]; at 0.00122 µM, OCI-C5x cells, without rucaparib) 121% | viability ([6]; at 0.00122 µM, OCI-P5x cells, with rucaparib 20 µM, 100% = cells with rucaparib alone) 119% | viability ([6]; at 0.00122 µM, OCI-P5x cells, without rucaparib) 123%
active: viability ([6]; at 0.00488 µM, OCI-C5x cells, with rucaparib 10 µM, 100% = cells with rucaparib alone) 75.3% | viability ([6]; at 0.00488 µM, OCI-C5x cells, without rucaparib) 71.2% | viability ([6]; at 0.00488 µM, OCI-P5x cells, with rucaparib 20 µM, 100% = cells with rucaparib alone) 97.9% | viability ([6]; at 0.00488 µM, OCI-P5x cells, without rucaparib) 39.8% | viability ([6]; at 0.0195 µM, OCI-C5x cells, with rucaparib 10 µM, 100% = cells with rucaparib alone) 37% | viability ([6]; at 0.0195 µM, OCI-C5x cells, without rucaparib) 35.9% | viability ([6]; at 0.0195 µM, OCI-P5x cells, with rucaparib 20 µM, 100% = cells with rucaparib alone) 63.2% | viability ([6]; at 0.0195 µM, OCI-P5x cells, without rucaparib) 16.9% | viability ([6]; at 0.0781 µM, OCI-C5x cells, with rucaparib 10 µM, 100% = cells with rucaparib alone) 34.2% | viability ([6]; at 0.0781 µM, OCI-C5x cells, without rucaparib) 30.2% | viability ([6]; at 0.0781 µM, OCI-P5x cells, with rucaparib 20 µM, 100% = cells with rucaparib alone) 64.9% | viability ([6]; at 0.0781 µM, OCI-P5x cells, without rucaparib) 17.4% | viability ([6]; at 0.313 µM, OCI-C5x cells, with rucaparib 10 µM, 100% = cells with rucaparib alone) 36.2% | viability ([6]; at 0.313 µM, OCI-C5x cells, without rucaparib) 29.8% | viability ([6]; at 0.313 µM, OCI-P5x cells, with rucaparib 20 µM, 100% = cells with rucaparib alone) 57.9% | viability ([6]; at 0.313 µM, OCI-P5x cells, without rucaparib) 18.2% | viability ([6]; at 1.25 µM, OCI-C5x cells, with rucaparib 10 µM, 100% = cells with rucaparib alone) 30% | viability ([6]; at 1.25 µM, OCI-C5x cells, without rucaparib) 32.8% | viability ([6]; at 1.25 µM, OCI-P5x cells, with rucaparib 20 µM, 100% = cells with rucaparib alone) 56.9% | viability ([6]; at 1.25 µM, OCI-P5x cells, without rucaparib) 18.7% | viability ([6]; at 5 µM, OCI-C5x cells, with rucaparib 10 µM, 100% = cells with rucaparib alone) 24.5% | viability ([6]; at 5 µM, OCI-C5x cells, without rucaparib) 24.4% | viability ([6]; at 5 µM, OCI-P5x cells, with rucaparib 20 µM, 100% = cells with rucaparib alone) 34.2% | viability ([6]; at 5 µM, OCI-P5x cells, without rucaparib) 17%

CS(=O)(=O)CCNCc1coc(-c2ccc3ncnc(Nc4ccc(OCc5ccccc5)cc4)c3c2)c1
inactive: parasite % of control [1] 176% | percent of negative control (+Dex) [2] 90% | z-score [3] -0.225 | z-score [4] 2.75 | z-score [5, 7] -0.812
-0.493: z-score [5, 8]
87.7%: liver cell % of control [1]
-0.13: z-score [2]

COc1ccccc1C(=O)N1CCN2C(=O)[C@H](CCCCN)NC(=O)[C@H]2C1
inactive: z-score [5, 7] 0.643
-0.574: z-score [5, 8]

CS(=O)(=O)CCNCc1ccoc1-c1ccc2ncnc(Nc3ccc(OCc4ccccc4)cc3)c2c1
inactive: parasite % of control [1] 112% | percent of negative control (+Dex) [2] 80% | z-score [3] 0.33 | z-score [4] 3.01 | z-score [5, 7] 0.221
97.4%: liver cell % of control [1]
-0.675: z-score [2]
-0.404: z-score [5, 8]

COc1cc2ncn(-c3cc(OCCc4ccccc4)c(C(N)=O)s3)c2cc1OC
-0.0569: z-score [5, 8]
140%: liver cell % of control [1]
0.89: z-score [2]
inactive: parasite % of control [1] 71.4% | percent of negative control (+Dex) [2] 95% | z-score [3] -0.32 | z-score [4] 0.419 | z-score [5, 7] -0.0219
